Results reported in ChEMBL document CHEMBL5606460, “ASAP - DENV-2 NS2B-NS3 protease fluorescence single point” (2024).
Among all 2,000 compounds or so, about 110 (5.5%) showed an effect of 50% or more. Shown is part of a subset that was picked to be rich in strong results.

Biological target: Genome polyprotein (dengue virus type 2) (UniProt P29990)
[1] = Thailand/16681/1984, Concentration 25.0 uM, Number of replicates 1.0

c1cnc2c(CN3CCC(c4c[nH]c5cccnc45)CC3)c[nH]c2c1
inhibition (Thailand/16681/1984, Concentration 49.5 uM, Number of replicates 2.0, Standard deviation 2.401783006640112 %): -4.14%
inhibition (Thailand/16681/1984, Concentration 99.01 uM, Number of replicates 2.0, Standard deviation 2.691377880268528 %): -3.47%
inhibition (Thailand/16681/1984, Concentration 198.0 uM, Number of replicates 2.0, Standard deviation 2.989922552884535 %): -1.51%

O=Cc1ccc(N2CCC(C(=O)N[C@@H](Cc3ccccc3)c3ccccc3)CC2)cc1
inhibition [1]: 4.84%

O=Cc1ccc(N2CCC(C(=O)NC[C@H]3COc4ccccc4O3)CC2)cc1
inhibition [1]: 15.5%

C#CCN(Cc1ccccc1Cl)C(=O)C1CCN(c2ccc(C=O)cc2)CC1
inhibition [1]: 14.7%

CNC(=O)c1cc(Br)cnc1NS(=O)(=O)c1ccc(Oc2ccccc2Cl)cc1
inhibition (Thailand/16681/1984, Concentration 49.5 uM, Number of replicates 2.0, Standard deviation 0.1523274770628613 %): 20.5%
inhibition (Thailand/16681/1984, Concentration 99.01 uM, Number of replicates 2.0, Standard deviation 0.08785965758059779 %): 73.9%
inhibition (Thailand/16681/1984, Concentration 198.0 uM, Number of replicates 2.0, Standard deviation 0.12988512316778045 %): 87.2%

CNC(=O)c1cc(Cl)ccc1NS(=O)(=O)c1ccc(C(=O)N2CCOCC2)cc1
inhibition (Thailand/16681/1984, Concentration 49.5 uM, Number of replicates 2.0, Standard deviation 0.9242131636205312 %): 0.016%
inhibition (Thailand/16681/1984, Concentration 99.01 uM, Number of replicates 2.0, Standard deviation 0.5448647637736805 %): 0.743%
inhibition (Thailand/16681/1984, Concentration 198.0 uM, Number of replicates 2.0, Standard deviation 0.08706358790592401 %): 3.74%

CNC(=O)c1nc(Cl)ccc1NS(=O)(=O)c1ccc(Oc2ccccc2Cl)cc1
inhibition (Thailand/16681/1984, Concentration 49.5 uM, Number of replicates 2.0, Standard deviation 0.5855266102241418 %): 6.34%
inhibition (Thailand/16681/1984, Concentration 99.01 uM, Number of replicates 2.0, Standard deviation 0.14494638377684543 %): 6.62%
inhibition (Thailand/16681/1984, Concentration 198.0 uM, Number of replicates 2.0, Standard deviation 0.056926230997118174 %): 4.4%

CNC(=O)c1cc(Cl)ncc1NS(=O)(=O)c1ccc(Oc2ccccc2Cl)cc1
inhibition (Thailand/16681/1984, Concentration 49.5 uM, Number of replicates 2.0, Standard deviation 0.003826975991637689 %): -0.629%
inhibition (Thailand/16681/1984, Concentration 99.01 uM, Number of replicates 2.0, Standard deviation 0.08610681229787821 %): -0.288%
inhibition (Thailand/16681/1984, Concentration 198.0 uM, Number of replicates 2.0, Standard deviation 0.5032468582115982 %): 12.6%

C[C@H]1COCCN1C(=O)c1cc(Cl)ccc1NS(=O)(=O)c1ccc(Oc2ccccc2Cl)cc1
inhibition (Thailand/16681/1984, Concentration 49.5 uM, Number of replicates 2.0, Standard deviation 1.11087224122176 %): 42.6%
inhibition (Thailand/16681/1984, Concentration 99.01 uM, Number of replicates 2.0, Standard deviation 0.41977451897359047 %): 79.8%
inhibition (Thailand/16681/1984, Concentration 198.0 uM, Number of replicates 2.0, Standard deviation 0.050716482924917095 %): 92.9%

CNC(=O)c1cncnc1NS(=O)(=O)c1ccc(Oc2ccccc2Cl)cc1
inhibition (Thailand/16681/1984, Concentration 49.5 uM, Number of replicates 2.0, Standard deviation 1.0127526920144583 %): 5.46%
inhibition (Thailand/16681/1984, Concentration 99.01 uM, Number of replicates 2.0, Standard deviation 1.3865274661736828 %): 5.75%
inhibition (Thailand/16681/1984, Concentration 198.0 uM, Number of replicates 2.0, Standard deviation 1.0625889801550739 %): 3.56%

CNC(=O)c1cc(C#N)ccc1NS(=O)(=O)c1ccc(Oc2ccccc2Cl)cc1
inhibition (Thailand/16681/1984, Concentration 49.5 uM, Number of replicates 2.0, Standard deviation 0.4271842721165937 %): 49.4%
inhibition (Thailand/16681/1984, Concentration 99.01 uM, Number of replicates 2.0, Standard deviation 0.14972718509713318 %): 88.8%
inhibition (Thailand/16681/1984, Concentration 198.0 uM, Number of replicates 2.0, Standard deviation 0.1152868035427591 %): 94%

CCc1ccc(NS(=O)(=O)c2ccc(Oc3ccccc3Cl)cc2)c(C(=O)NC)c1
inhibition (Thailand/16681/1984, Concentration 49.5 uM, Number of replicates 2.0, Standard deviation 2.280534278494396 %): 20.1%
inhibition (Thailand/16681/1984, Concentration 99.01 uM, Number of replicates 2.0, Standard deviation 1.9533776277108892 %): 35.5%
inhibition (Thailand/16681/1984, Concentration 198.0 uM, Number of replicates 2.0, Standard deviation 2.0141203401343657 %): 57.1%
